Data on 40 molecules can be found in PubChem BioAssay (NCI).

Compounds without any hit were thinned out: in the full panel of roughly 83,000, 20% have a hit.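 Each cell line was grown in a 96-well plate and treated with one concentration of compound for 48 hours. Values below 10 were considered active.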 Values without a mark were called inactive. Activity calls are given as the source filed them.

The assay has as its system CAKI-1 renal. In words: NCI-60 one-dose screen, 48 h (100 = growth as untreated, 0 = no growth, -100 = all killed). The following applies: 10 µM. The procedure: Growth inhibition of the CAKI-1 human tumor cell line is measured as a screen for anti-cancer activity. Cells are grown in 96 well plates and exposed to the test compound for 48 hours. Compounds are tested at a single concentration, which is 10^-5 M for most compounds. The reported endpoint is percent growth (GI% or GIPRCNT), where numbers from 0 - 100% represent growth inhibition, and numbers from -100% - 0 represent cell death. For example, a value of 40 represents 60% growth inhibition. A value of 0 means no net growth occurred over the course of the experiment. A value of -40 indicates 40% of cells at the beginning of the experiment died by the end of the experiment. A value of -100 means all cells are dead at the end of the experiment.
NCI-60 Human Tumor Cell Lines Screen was performed using the standard one-dose NCI protocol, which is described in more detail at https://dtp.cancer.gov/discovery_development/nci-60/default.htm.
Compounds with GIPRCNT values below 10 were considered active. Activity score was based on GIPRCNT using the following formula: […]
Score is 0 for GIPRCNT values of 100 or above, 50 for GIPRCNT values of 0, and 100 for GIPRCNT values of -100.
As for `O=C(Nc1ccc(OS(=O)(=O)c2ccccc2)cc1)C1CCCCC1`, the growth was 93.1%. For `NS(=O)(=O)c1ccc(Br)cc1` the value was 95.3%. `O=[N+]([O-])c1ccc(NCSc2ccc(Cl)cc2)cc1`: the growth was 96.2%. As for `COc1ccc(/C=C2\CCCC3C2=Nc2ccccc2NC3c2ccc(OC)cc2)cc1` (stereo not given), the growth was 78.2%. For the molecule `COc1cc2c3c(n([C@H]4CCOC4)c(=O)c2cc1OC)-c1cc2c(cc1C3=O)OCO2`, the growth was 33.5%.

On to `CCC(c1ccc(OC)cc1)C(CC)c1ccc(O)c(CN2CCN(C)CC2)c1` (stereo not given), for which the growth is 41.1%. `COc1ccc(/C=c2\sc3n(c2=O)C(c2cc(OC)c(OC)c(OC)c2)C=C(c2ccc(OC)c(OC)c2)N=3)cc1OC` (stereo not given): the growth is 105%. As for `COc1cc(/C=C2\CCCC3C2=Nc2ccccc2NC3c2cc(OC)c(OC)c(OC)c2)cc(OC)c1OC` (stereo not given), the growth was 6.51% (active). As to `O=S(=O)(NCCCNc1nccc(-c2cn(-c3ccccc3)nc2-c2ccc(Cl)c(O)c2)n1)c1ccccc1`, the growth is 90.4%. Turning to `COc1cc2c(cc1NC(=O)C(F)(F)F)-c1ccc(NC(=O)C(F)(F)F)cc1C2`, the growth was 96.9%.

For `c1cnc2[nH]cc(-c3nc(-c4ccsc4)cs3)c2c1`, the growth was 96.3%. On to `CCN(CC)CCCC(C)Nc1c2ccc(Cl)cc2nc2ccc(OC)cc12` (stereo not given), for which the growth was 1.55% (active). With `O=C(CSc1nccc(Nc2cccc3ccccc23)n1)c1ccc(Cl)cc1`, the growth was 60.3%. For `O=C1/C(=C/c2ccc3c(c2)OCO3)SC(=S)N1C1c2ccccc2Oc2ccccc21`, the growth is 92.8%. For `Cc1ccc(S(=O)(=O)N/N=C2\CCCc3ccccc32)cc1`, the growth is 89.8%. Turning to `CO[C@H]1CC(O[C@@H]2/C(C)=C/C[C@@H]3C[C@@H](C[C@]4(C=C[C@H](C)[C@@H](C5CCCCC5)O4)O3)OC(=O)[C@@H]3C=C(C)[C@@H](O)[C@H]4OC/C(=C\C=C\[C@@H]2C)[C@]43O)O[C@@H](C)C1O[C@H]1C[C@H](OC)[C@@H](O)[C@H](C)O1` (stereo not given in full), the growth is -94.6% (active).

For `Cc1nc2n(c(=O)c1CCN1CCC(c3noc4cc(F)ccc34)CC1)CCC[C@@H]2O`, the growth was 102%.

Turning to `CC(=O)Nc1ccc2c(c1)C(=O)c1cccc(C(=O)O)c1-2`, the growth is 94.9%. On to `O=C1C=C(Nc2cccc(Br)c2)c2ccccc2C1=O`, for which the growth was 78.3%. For the molecule `O=C(CCCSc1nc(-c2ccccc2)cc(-c2ccc(Cl)cc2)n1)NO`, the growth was 2.37% (active).

For `O=C(Nc1ccc(OCc2nnc(-c3ccc(Cl)cc3)o2)c(F)c1)Nc1ccc(Cl)c(C(F)(F)F)c1`, the growth is 13.3%. For `O=C1OC(C(Cl)(Cl)Cl)OC1C(Cl)(Cl)Cl` (stereo not given) the value was 113%; for `CN1CCN(C2=Nc3ccccc3Oc3ccc(Cl)cc32)CC1`, 81.5%. Regarding `O=C(O)c1ccc(-n2cc(CNc3ccc(Oc4ccccc4)cc3)c(-c3ccccc3)n2)cc1`, the growth was 86.4%. As to `COc1ccc(C(=O)CSc2nc(-c3cc(OC)ccc3OC)cc(-c3ccc(OC)cc3)c2C#N)cc1`, the growth is 96.3%. As for `CN1C(C(=O)Nc2ccccn2)=C(O)c2sc(Cl)cc2S1(=O)=O`, the growth was 92.4%. With `Cc1n[nH]c(C)c1N=Nc1cccc2c1C(=O)c1ccccc1C2=O`, the growth was 73.6%. Consider `COc1ccc(/C(C#N)=C/c2cccc(OC)c2OC)cc1`, for which the growth is 74.7%. As for `CC[C@@H](C(=O)[C@@H](C)[C@@H](O)[C@H](C)[C@@H]1O[C@@H]([C@@H](CC)C(=O)N(CC)CC)CC[C@@H]1C)C1O[C@]2(C=CC(=O)[C@]3(CC[C@@](C)([C@H]4CC[C@](O)(CC)[C@H](C)O4)O3)O2)[C@H](C)C[C@@H]1C` (stereo not given in full), the growth is 7.58% (active). As for `Cc1ccc(NC(=S)NNC(=S)Nc2ccc(C)cc2)cc1`, the growth is 67.8%.

`O=C(N/N=C/c1ccc(Cl)cc1)c1ccc(Cc2n[nH]c(=O)c3cccnc23)cc1`: the growth is 94.8%. Consider `CC(=O)N[C@H](C(=O)N[C@@H](CCCNC(=N)N)C(=O)N[C@@H](CCCCN)C(=O)N[C@@H](CCCNC(=N)N)C(=O)N[C@]1(C)CCC/C=C\CCC[C@@](C)(C(=O)N[C@@H](CC(C)C)C(=O)N[C@@H](CC(C)C)C(=O)N[C@@H](CCC(N)=O)C(=O)N[C@@H](CCC(=O)O)C(=O)N[C@@H](CCCNC(=N)N)C(=O)N[C@@H](CCC(=O)O)C(=O)N[C@@H](CC(C)C)C(=O)N[C@H](C(=O)N[C@@H](CCC(=O)O)C(N)=O)C(C)C)NC(=O)[C@H](CCCNC(=N)N)NC(=O)[C@H](CC(C)C)NC1=O)C(C)C`, for which the growth was 98.9%.

`O=c1[nH]c(=O)n(C2C[C@H](O)[C@@H](CO)O2)cc1C(F)(F)F` (stereo not given in full): the growth was 96.3%. Consider `CN1CCN(c2cc3c(cc2F)c(=O)c(C(=O)O)cn3-c2ccc(F)cc2)CC1`, for which the growth was 94.7%.

As to `CCC1NC(=O)c2cc(S(N)(=O)=O)c(Cl)cc2N1` (stereo not given), the growth is 104%. `Cc1cc(C(C#N)c2ccc(Cl)cc2)c(Cl)cc1NC(=O)c1cc(I)cc(I)c1O` (stereo not given): the growth was 38.7%. As to `CCCCN1C(=O)CC(SC2CC(=O)N(CCCC)C2=O)C1=O` (stereo not given), the growth was 88.6%. Turning to `NC(=O)c1cccc(-n2ccc3cc(NC(=O)Nc4ccc(Cl)c(C(F)(F)F)c4)ccc32)n1`, the growth is 61%. On to `CNC(=O)c1cc(Oc2ccc3c(c2)sc2nc(-c4ccc(NC(=O)Nc5ccc(Cl)c(C(F)(F)F)c5)cc4)cn23)ccn1`, for which the growth was 80.6%. `COc1ccc(C2CC(c3cc(OC)c(OC)c(OC)c3)=NN2)cc1` (stereo not given): the growth is 69%.
